Measurements taken from PubChem BioAssay AID504333 (National Center for Advancing Translational Sciences (NCATS), 2011).
Among all 360,000 compounds or so, about 16,000 (4.4%) were called active. Not shown: some 9% with an inconclusive outcome. Calls follow the shape of the dose curve; as a rule, active = well fitted inhibition curve with a large enough effect; inconclusive = small, poorly fitted or top-dose-only effect; inactive = no such curve, though single readings can be large or run the other way. The entries come from a sample that favours actives as a whole. A call without a number means that no potency is given here.

Target: Bromodomain adjacent to zinc finger domain protein 2B (Homo sapiens) (UniProt Q9UIF8)
Assay: qHTS Assay for Inhibitors of BAZ2B; also: nearly all actives have a fitted effect of over 60% in size
Details: AlphaScreen BAZ2B-H3K14Ac peptide displacement; series mostly up to 114 µM
Method in brief: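 Compounds, titrated to a top concentration of 110 uM, were incubated 30 min at room temperature with preformed BAZ2B/acetyl-K14 H3 peptide complex (50 nM each). Proximity signal was measured by AlphaScreen after 20 min with beads.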
Potency is read from the fitted curve at half-maximal effect.

Sequence of Bromodomain adjacent to zinc finger domain protein 2B (Homo sapiens) (Q9UIF8 whole entry, looked up, the tested form may be a part): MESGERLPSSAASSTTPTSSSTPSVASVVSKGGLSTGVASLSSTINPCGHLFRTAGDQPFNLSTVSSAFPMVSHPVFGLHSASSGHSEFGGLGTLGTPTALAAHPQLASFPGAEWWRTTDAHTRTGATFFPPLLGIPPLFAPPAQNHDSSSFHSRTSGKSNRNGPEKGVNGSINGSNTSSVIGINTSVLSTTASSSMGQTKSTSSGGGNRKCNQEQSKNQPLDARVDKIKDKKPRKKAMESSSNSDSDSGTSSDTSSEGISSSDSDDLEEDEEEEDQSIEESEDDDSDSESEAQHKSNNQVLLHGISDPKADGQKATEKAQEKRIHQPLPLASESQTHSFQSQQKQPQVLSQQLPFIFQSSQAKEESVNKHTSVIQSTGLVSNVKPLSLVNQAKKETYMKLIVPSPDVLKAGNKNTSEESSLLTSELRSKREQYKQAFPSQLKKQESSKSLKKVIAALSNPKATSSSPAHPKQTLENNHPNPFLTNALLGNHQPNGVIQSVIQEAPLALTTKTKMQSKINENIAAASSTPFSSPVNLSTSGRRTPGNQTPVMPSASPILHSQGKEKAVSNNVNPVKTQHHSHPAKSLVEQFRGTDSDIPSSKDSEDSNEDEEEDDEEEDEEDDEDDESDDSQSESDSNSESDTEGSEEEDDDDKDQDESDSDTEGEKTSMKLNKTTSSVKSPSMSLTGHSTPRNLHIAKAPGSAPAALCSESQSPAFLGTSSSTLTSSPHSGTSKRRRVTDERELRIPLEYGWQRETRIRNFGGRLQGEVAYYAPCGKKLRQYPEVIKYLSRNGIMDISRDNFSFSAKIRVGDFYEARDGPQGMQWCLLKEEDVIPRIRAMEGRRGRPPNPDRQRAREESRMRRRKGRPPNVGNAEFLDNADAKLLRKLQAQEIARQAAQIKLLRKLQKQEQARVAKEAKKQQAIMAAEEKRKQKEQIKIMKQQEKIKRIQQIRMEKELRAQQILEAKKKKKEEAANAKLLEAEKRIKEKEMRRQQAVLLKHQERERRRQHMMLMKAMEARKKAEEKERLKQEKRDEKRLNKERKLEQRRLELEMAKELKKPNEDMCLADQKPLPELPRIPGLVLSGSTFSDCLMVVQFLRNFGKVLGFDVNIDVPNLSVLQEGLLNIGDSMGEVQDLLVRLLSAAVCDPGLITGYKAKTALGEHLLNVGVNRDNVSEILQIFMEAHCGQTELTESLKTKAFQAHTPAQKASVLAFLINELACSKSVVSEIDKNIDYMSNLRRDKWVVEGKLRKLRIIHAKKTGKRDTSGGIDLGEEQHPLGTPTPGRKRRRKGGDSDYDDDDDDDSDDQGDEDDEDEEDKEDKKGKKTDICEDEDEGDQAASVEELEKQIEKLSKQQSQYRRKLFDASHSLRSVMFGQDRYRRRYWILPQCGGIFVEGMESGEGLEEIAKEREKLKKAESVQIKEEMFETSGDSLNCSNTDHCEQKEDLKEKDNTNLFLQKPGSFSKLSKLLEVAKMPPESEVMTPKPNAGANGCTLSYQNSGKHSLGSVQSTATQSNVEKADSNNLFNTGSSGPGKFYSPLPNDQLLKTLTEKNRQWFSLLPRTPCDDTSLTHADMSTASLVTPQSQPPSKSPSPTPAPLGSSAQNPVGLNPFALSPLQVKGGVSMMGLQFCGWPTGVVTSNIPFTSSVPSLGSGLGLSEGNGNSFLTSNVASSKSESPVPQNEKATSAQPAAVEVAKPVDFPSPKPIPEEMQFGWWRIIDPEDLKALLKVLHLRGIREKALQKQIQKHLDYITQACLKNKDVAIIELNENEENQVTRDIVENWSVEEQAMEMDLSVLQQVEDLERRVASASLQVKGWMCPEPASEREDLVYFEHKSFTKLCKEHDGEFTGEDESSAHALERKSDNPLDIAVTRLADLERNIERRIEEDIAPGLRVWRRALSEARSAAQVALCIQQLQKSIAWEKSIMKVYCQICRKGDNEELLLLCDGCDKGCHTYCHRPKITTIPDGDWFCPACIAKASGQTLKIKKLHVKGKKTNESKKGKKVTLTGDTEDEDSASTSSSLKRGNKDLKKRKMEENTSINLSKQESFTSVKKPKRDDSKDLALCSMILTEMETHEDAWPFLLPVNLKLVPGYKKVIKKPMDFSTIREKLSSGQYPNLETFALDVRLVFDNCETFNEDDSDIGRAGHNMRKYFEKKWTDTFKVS

Row | Structure (SMILES) | Potency
1 | O=C(NCCc1ccco1)c1nn(Cc2ccccc2)c(=O)c2ccccc12 | 50.1 µM (active)
2 | CCN1CCN(C(c2ccc(C)cc2)c2c(O)cc(C)n(Cc3ccco3)c2=O)CC1 (configuration not stated) | inactive
3 | CCC(C)Nc1oc(-c2ccc(COc3ccc(Cl)cc3)o2)nc1C#N (configuration not stated) | inactive
4 | Cc1ccc(CNC(=O)Cn2c(=O)ccc3cc(S(=O)(=O)N4CCCC4)ccc32)cc1 | inactive
5 | Cc1ccc(Nc2nc(-c3ccc(O)cc3O)cs2)nc1 | 50.1 µM (active)
6 | O=C(COc1ccc(Cl)cc1)N(Cc1ccco1)Cc1ccco1 | inactive
7 | COc1ccc(S(=O)(=O)/N=C2\C=C(NS(=O)(=O)c3ccccc3)C(=O)c3ccccc32)cc1 | 10 µM (active)
8 | O=C(COc1ccccc1Cl)Nc1ccc2nc(SCC(=O)N3CCCC3)sc2c1 | inactive
9 | C/C=C(/C)C(=O)Nc1cccc(C2=NOC3(C2)C[C@@H](C(N)=O)N(C(=O)C2(C)CC2)C3)c1 (some centres not stated) | inactive
10 | CCOC(=O)C1CCN(C(c2ccc(F)cc2)c2sc3nc(-c4ccco4)nn3c2O)CC1 (configuration not stated) | inactive
11 | CC1CCN(c2oc(-c3ccccc3F)nc2C#N)CC1 | 14.1 µM (active)
12 | C=CCNc1scc(-c2ccccc2)[n+]1CC=C | 10 µM (active)
13 | COc1ccc(/C=C/C(=O)N2CCCC2)cc1OC | inactive
14 | COC(=O)c1ccc(COc2ccc(/C=C/C(=O)c3ccc(OC)c(CSCC(=O)O)c3)cc2OC)cc1 | 39.8 µM (active)
15 | Cc1[nH]n(C)c(=O)c1N=Nc1ccc(S(C)(=O)=O)cc1 | inactive
16 | CCN1/C(=C\c2ccc3ccccc3[n+]2CC)Sc2cc(C)ccc21 | 50.1 µM (active)
17 | CC(C)(C)c1ccc(S(=O)(=O)Nc2ccc(O)c(Sc3nc4ccccc4s3)c2)cc1 | inactive
18 | Cc1ccc(NC(=O)COc2ccc(/C=N\NC(=O)c3cccnc3)cc2)cc1C | 56.2 µM (active)
19 | CCOc1cccc2cc(-c3cn4c(n3)sc3cc(C)ccc34)c(=O)oc12 | inactive
20 | Cc1ccc(OCc2nc(C#N)c(N3CCCC3)o2)cc1 | inactive
21 | CN(CC(=O)Nc1cccc(C(F)(F)F)c1)S(=O)(=O)c1cccs1 | inactive

Row | Structure (SMILES) | Potency
22 | COc1c(Cl)cc(C(=O)N(Cc2ccccc2F)C2CCS(=O)(=O)C2)cc1Cl (configuration not stated) | inactive
23 | Cc1ccc(-n2c(C)cc(/C=N\NC(=O)CC(=O)NC(C)C)c2C)cc1 | inactive
24 | CCOc1ccc(C2CC(=O)c3c([nH]c(C(=O)OCc4ccccc4)c3C)C2)cc1 (configuration not stated) | inactive
25 | CCCCN1C(=O)c2[nH]nc(-c3ccccc3O)c2C1c1cccc(OCc2ccccc2)c1 (configuration not stated) | inactive
26 | COc1ccc(/C=C2\SC(=O)N(CCC(=O)NCCCn3ccnc3)C2=O)cc1 | inactive
27 | Oc1c(C=Nc2cccc3nsnc23)ccc2ccccc12 | 50.1 µM (active)
28 | CCOC(=O)C1CCCN(CC(=O)Nc2cc(C)c3c(=O)oc4ccccc4c3n2)C1 (configuration not stated) | inactive
29 | Cc1cc2c(cc1C)N(C(=O)CN1C(=O)c3ccccc3C1=O)C(C)(C)c1ssc(=S)c1-2 | 8.91 µM (active)
30 | CCCCCn1c(=O)[nH]c2cc(C(=O)Nc3ccc(F)cc3)ccc2c1=O | inactive
31 | CCc1cccc(C)c1NS(=O)(=O)c1ccc(-c2cc(C)no2)s1 | inactive
32 | COCCNCCOCCOc1cccc(OC)c1 | inactive
33 | CC1CCCN(C(=O)c2cc(-c3ccco3)nc3ccccc23)C1 (configuration not stated) | inactive
34 | O=C(Nc1ccc(S(=O)(=O)N2CCC(c3nc4ccccc4s3)CC2)cc1)c1ccccc1F | inactive
35 | Fc1ccc(N2CCN(Cc3cnc(Oc4ccc(Br)cc4)s3)CC2)cc1 | inactive
36 | CC(=O)N1CCCc2cc(S(=O)(=O)Nc3ccc(Cl)cc3F)ccc21 | inactive
37 | S=C(NCCc1ccccc1)Nc1ccccc1 | inactive
38 | Cc1ccccc1-c1nc2cc(NC(=O)c3cccc(OCCC(C)C)c3)ccc2o1 | inactive
39 | O=C(N/N=C/c1c[nH]c2ccccc12)c1cc2ccccc2o1 | inactive
40 | N#Cc1nc(-c2ccc(OCc3ccccc3)cc2)oc1NCCCN1CCOCC1 | 50.1 µM (active)
41 | Cc1cccc(NC(=S)NCCc2ccc(Cl)cc2)c1C | inactive
42 | COCCNc1ncnc2c1c(-c1ccccc1)cn2-c1ccc(C)c(Cl)c1 | inactive

Row | Structure (SMILES) | Potency
43 | Cc1cccc(NC(=O)c2nc(S(=O)(=O)Cc3ccccc3)ncc2Cl)c1 | inactive
44 | CCOC(=O)N1CCc2c(sc(NCc3cccc(F)c3)c2C(=O)Nc2ccccc2OCC)C1 | inactive
45 | Cc1ccc(Cl)cc1NC(=O)/C(C#N)=C\c1cn(Cc2ccc(F)cc2)c2ccccc12 | inactive
46 | Cc1c(Cl)cccc1NC(=O)C1CCCN(c2ncnc3onc(C)c23)C1 (configuration not stated) | inactive
47 | C#CC(CCN1CCCCC1)(OC)c1ccccc1 (configuration not stated) | inactive
48 | O=C1OC(c2ccc(Cl)cc2)=N/C1=C\c1cccnc1 | inactive
49 | COc1ccc(-n2c(=O)c3c(c4cc(OC)ccc4n3C)n(Cc3cccc(C)c3)c2=O)cc1 | inactive
50 | COC(=O)c1cc(C(=O)NC(C)C2CC3CCC2C3)cc([N+](=O)[O-])c1 (configuration not stated) | inactive
51 | O=c1[nH]c2cc(Br)ccc2n2cccc12 | inactive
52 | Cc1ccc(Nc2nc(C)cc(C)c2C(N)=O)cc1 | inactive
53 | Cc1cc(/C=N/NC(N)=O)c(C)n1C1CCCCC1 | 50.1 µM (active)
54 | O=C(Cn1c(=O)nc(-c2ccccc2)c2cc(Cl)ccc21)NCc1ccc(Cl)cc1 | inactive
55 | O=C(C1COc2ccccc2O1)N(Cc1cccnc1)c1nc2c(F)cc(F)cc2s1 (configuration not stated) | inactive
56 | CCN(C(=O)Cn1cnc2sc(C)c(S(=O)(=O)N3CCN(c4ncccn4)CC3)c2c1=O)c1ccccc1F | inactive
57 | COc1cc(-c2noc(-c3ccc(N4CCCC4)c([N+](=O)[O-])c3)n2)cc(OC)c1OC | inactive
58 | CCOC(=O)c1ccc(NC(=O)C2CC(=O)NC(=Nc3ccc(C)c(C)c3)S2)cc1 (configuration not stated) | inactive
59 | COc1ccc(/C=C/C(=O)c2cc(Br)ccc(=O)c2O)cc1 | 44.7 µM (active)
60 | CN(C)CCCNC(=S)NCc1ccc(Cl)cc1 | inactive
61 | O=[N+]([O-])c1cc(Cl)cc(/C=N/NC(=S)Nc2cc(S(=O)(=O)N3CCOCC3)ccc2Cl)c1O | 1.78 µM (active)
62 | Cc1ccccc1CN1CCC(CNC(=O)c2cc3ccc4cccnc4c3[nH]2)CC1 | inactive
